AmpC no deterg – AmpC beta-lactamase inhibition without detergent | P00811 | AmpC nitrocefin hydrolysis, absorbance 480 nm, 0.0001% Triton | Potency, µM (titrated, usually from 57.1 µM), without a hit: top-dose activity change, negative = inhibition, most hits filed as inhibitors | actives 0.52% (n = 330,000) | AID 485341;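 note: plate controls were no compound for no effect and no enzyme for full effect; nearly all actives have a fitted effect of over 20% in size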
Target sequence (P00811 whole entry, looked up): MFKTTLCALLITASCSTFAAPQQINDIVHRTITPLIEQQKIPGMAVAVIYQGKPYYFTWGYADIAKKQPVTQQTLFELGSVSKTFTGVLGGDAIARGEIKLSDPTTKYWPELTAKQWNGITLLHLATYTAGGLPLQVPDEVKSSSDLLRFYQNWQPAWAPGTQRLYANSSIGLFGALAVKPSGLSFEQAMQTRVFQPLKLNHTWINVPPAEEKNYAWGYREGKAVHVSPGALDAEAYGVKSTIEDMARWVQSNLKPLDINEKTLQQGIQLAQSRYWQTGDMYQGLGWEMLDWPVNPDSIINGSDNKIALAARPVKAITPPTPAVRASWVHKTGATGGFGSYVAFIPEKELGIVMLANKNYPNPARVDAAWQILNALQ
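20 mM phosphate pH 7.0 + 0.01% (detergent screen) or 0.0001% Triton X-100; 5.3 nM AmpC reagent; cpd preinc 15 min RT; nitrocefin (800 uM stock) to start; A480 q20 s × 4 min; Activity was normalised to no-enzyme and no-compound control wells.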
AmpC inh detg – inhibitors of E. coli AmpC beta-lactamase with detergent; actives 0.041% (n = 370,000); Potency, µM (highest dose often 114 µM), inactives show at the top dose activity change, negative = inhibition, actives largely listed as inhibitors; AmpC hydrolysis of nitrocefin, absorbance 480 nm, 0.01% Triton;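 note: 0% = no-compound wells and -100% = no-enzyme wells; nearly all actives have a fitted effect of over 25% in size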
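20 mM phosphate pH 7.0 + 0.01% (detergent screen) or 0.0001% Triton X-100; 5.3 nM AmpC reagent; cpd preinc 15 min RT; nitrocefin (800 uM stock) to start; A480 q20 s × 4 min; Activity was normalised to no-enzyme and no-compound control wells.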
Sm TGR block – S. mansoni TGR enzyme inhibition; actives 3% (n = 360,000); AID 485364; purified TGR, DTNB reduction, TNB absorbance 405 nm; Q962Y6; Potency, µM (highest dose often 114 µM), inactives show at the highest dose activity change, negative = inhibition, actives largely listed as inhibitors; note: % is set by controls: 0 for no effect and ±100 for the full control effect; nearly all actives have a fitted effect of over 60% in size
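Kinetic colorimetric format: TGR-catalysed, NADPH-driven DTNB reduction monitored via TNB absorbance. Enzyme dispensed at 20 nM; compound exposure 15 min at room temperature before reaction start.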
Pf growth 96h – inhibits malaria parasite growth, 96 h; P. falciparum luciferase reporter growth, 96 h; Potency, µM (doses to about 28.7 µM), for the others: at the top dose activity change, negative = inhibition, most hits filed as inhibitors; actives 6.9% (n = 320,000); note: % is set by controls: 0 for no effect and ±100 for the full control effect
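Readout is luminescence from an integrated firefly luciferase in P. falciparum. Red cells, 2% hematocrit and 0.05% parasitemia final, were cultured with compound through two parasite generations (96 hours) at 37 C, 5% CO2.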
SARS PLpro yeast – SARS-CoV PLP inhibition in yeast; AID 485353; Potency, µM (top dose mostly 32.9 µM), for the others: at the top dose activity, positive = growth rescue, usual class: activators; actives 0.19% (n = 330,000); S. cerevisiae expressing SARS-CoV PLpro, growth rescue; calls by dose curve; note: 0% is about no effect; nearly all actives have a fitted effect of over 55% in size
Pf growth 48h – inhibits P. falciparum growth in the first generation, 48 h; AID 504832; P. falciparum luciferase growth in erythrocytes, 48 h; actives 5.9% (n = 310,000); Potency, µM (series often up to 28.7 µM), for inactives: top-dose activity change, negative = inhibition, usual class: inhibitors; note: % is set by controls: 0 for no effect and ±100 for the full control effect
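Compounds are pin-transferred into medium, infected erythrocytes (2% hematocrit, 0.1% parasitemia final) are added, and plates sit one parasite generation at 37 C in 5% CO2. Detection reagent is then added and luminescence measured.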
An asterisk follows results filed as active; ? = inconclusive; . = not tested or not shown. Hits are enriched below; roughly 12% of the tested compounds scored in any of these assays. Unless noted, calls come from the whole dose curve; as a rule, active = well fitted curve in the direction sought with a large enough effect; inconclusive = small, poorly fitted or top-dose-only effect, or another doubt; inactive = no such curve, though single readings can be large; an effect the other way counts as inactive or inconclusive. Potency is the fitted concentration of half-maximal effect.

SMILES	AmpC no deterg	AmpC inh detg	Sm TGR block	Pf growth 96h	SARS PLpro yeast	Pf growth 48h
Cn1c(=O)c2c(SCC(=O)NC3CCCC3)nc(CC(C)(C)C)nc2n(C)c1=O	-35%	-6%	0%	13µM*	-9%	?
Oc1ccc(CNc2ccc(F)cc2)c2cccnc12	-34%	?	?	?	12%	?
CC1CCN(S(=O)(=O)c2ccc3c(c2)N(CC(=O)NCCCN2CC(C)CC(C)C2)C(=O)CS3)CC1 (configuration not stated)	57%	-3%	-1%	12%	-2%	?
CCc1ccc(CNC(=O)COc2cc(=O)n(CC)c3ccccc23)cc1	.	?	0%	.	.	.
CC(Nc1nc(N2CCNCC2)nc2ccccc12)c1ccccc1 (configuration not stated)	-18%	-2%	-24%	0%	1%	2.9µM*
O=C(c1ccc(OC2CCN(Cc3ccc(C(F)(F)F)cc3)CC2)cc1)N1CCCCC1	142%	-10%	-14%	?	-19%	?
CCOc1ccc(/C(O)=C2/C(=O)C(=O)N(CCN(CC)CC)C2c2cccs2)cc1 (configuration not stated)	18%	?	22µM*	30%	-2%	33%
COC(CNC(=O)C1CC(=O)N(CCc2ccc(C)cc2)C1)OC (configuration not stated)	-13%	2%	-21%	-1%	0%	30%
Cc1ccc2c(c1)c1c3n2CCN(CC(N)=O)C3CCC1 (configuration not stated)	-4%	?	-8%	-5%	4%	13µM*
c1ccc(CN2CCC(N3CCN(Cc4ccc5c(c4)OCO5)CC3)CC2)cc1	-2%	-10%	-10%	?	0%	15µM*
COc1ccc(S(=O)(=O)N=C2C=C(C)C(=O)C(C)=C2)cc1	-39%	-4%	32µM*	?	-1%	?
Cn1c(/C=C/c2ccc(Cl)cc2Cl)c([N+](=O)[O-])c(=O)n(C)c1=O	-12%	5%	4%	42%	-2%	4.7µM*
CCN(CC)S(=O)(=O)c1ccc(C(=O)NC2CC(=O)N(c3ccc4c(c3)OCCO4)C2)cc1 (configuration not stated)	.	3%	-2%	.	.	.
Cc1ccc(CCNC(=O)C23CN(Cc4ccccc4)CC2C(c2cccc([N+](=O)[O-])c2)=NO3)cc1 (configuration not stated)	5%	-5%	-9%	?	-1%	2.9µM*
COc1ccc(/C=C(\NC(=O)c2ccccc2)C(=O)NC2CCS(=O)(=O)C2)cc1 (configuration not stated)	-9%	-7%	3%	13%	-1%	?
COc1ccc(CCN(C)C(=S)Nc2cccc(C)c2)cc1OC	-2%	-6%	1%	?	-2%	1.7µM*
O=C(OCC(=O)N1N=C(c2ccc(Cl)cc2)CC1c1ccco1)c1ccco1 (configuration not stated)	30%	3%	-11%	16%	1%	58%
COC(=O)C(CC(C)C)N1CCC(=O)c2ccccc2S1(=O)=O (configuration not stated)	2%	0%	?	?	?	-21%
CN(Cc1ccc(C(C)(C)C)cc1)C(=O)Cc1ccc(S(=O)(=O)N2CCOCC2)s1	176%	-13%	-14%	13µM*	.	9.3µM*
Cc1ccc(C)c(NC(=O)Cn2cnc3nc4c(cc3c2=O)CCCC4)c1	.	0%	-11%	.	.	.
O=C(N/N=C/C=C/c1ccco1)c1ccncc1	-8%	-6%	28µM*	96%	0%	-7%
COc1ccc(NC(=S)NNS(=O)(=O)c2ccc3ccccc3c2)c(OC)c1	-28%	2%	.	-21%	0%	7%
Cc1ccc(-n2nc3c(=O)n(CCCC(=O)NCc4ccco4)nc(C)c3c2C)cc1	29%	4%	-1%	?	5%	12µM*
COc1ccc(C/C(C)=N/NS(=O)(=O)c2ccc(Br)cc2)cc1	-45%	3%	22µM*	?	0%	14%
O=C(/C=C/c1ncc(C(F)(F)F)cc1Cl)OCc1ccccc1	?	5%	-18%	6%	4%	0%
SMILES	AmpC no deterg	AmpC inh detg	Sm TGR block	Pf growth 96h	SARS PLpro yeast	Pf growth 48h
CCOCCCNc1nc2c(S(=O)(=O)c3ccc(CC)cc3)nnn2c2ccc(Cl)cc12	.	6%	9%	.	.	.
CCOc1ccccc1NC(=O)c1cccc(S(=O)(=O)N(Cc2ccccc2)c2ccccc2OC)c1	?	?	-7%	2.6µM*	16%	0%
CN(C)c1ccc(/C=C(\NC(=O)c2ccccc2)C(=O)NCCCN2CCOCC2)cc1	1%	2%	0%	15%	1%	13%
CC(=O)c1ccccc1NC(=O)COc1ccc(N(C)S(=O)(=O)c2ccc(C)c(C)c2)cc1	-27%	-14%	-1%	12µM*	-14%	10µM*
COc1ccc(-n2c(COc3cccc(C)c3)nnc2SCC(=O)O)cc1	-15%	?	-26%	?	20%	11%
CCOC(=O)C1=C(O)c2ccccc2C(=O)/C1=C\c1ccc(CC)cc1	-20%	3%	4.5µM*	?	-45%	3.3µM*
COc1cc(NC(=O)C2=CC(c3ccc(F)cc3)=NS(=O)(=O)N2C)cc(OC)c1OC	.	-2%	1%	.	.	.
COc1ccc(C(=O)Nc2ccccc2C(=O)Nc2ccc(C(=O)O)cc2)cc1	-9%	0%	35%	-80%	-1%	39%
C[n+]1ccn(CC(=O)c2cc(C(C)(C)C)c(O)c(C(C)(C)C)c2)c1	37%	-7%	-23%	20%	1%	9.3µM*
Cc1ccc(C(=O)COC(=O)COc2ccccc2[N+](=O)[O-])s1	-32%	-3%	-16%	12%	4%	5%
COc1ccc(OC)c(Nc2ncnc3sccc23)c1	-12%	?	-1%	29%	-4%	-20%
COc1ccccc1N1CCN(C(=O)Cn2ncc3ccsc3c2=O)CC1	.	3%	13%	.	.	.
CCOC(=O)C1CCCN(C(=O)c2ccc(NC(=O)CC3SC(N4CCCC4)=NC3=O)cc2)C1 (configuration not stated)	6%	?	3%	?	-5%	10µM*
CCOC(=O)c1cc2c(=O)[nH]ccc2nc1C(F)(F)F	4%	2%	-7%	6.6µM*	0%	?
Cc1ccccc1NS(=O)(=O)c1ccc2[nH]cc(C(=O)NC3CCCCC3)c(=O)c2c1	0%	?	4%	12µM*	-5%	12µM*
COc1ccc(CNC(=O)C(=O)NCC(c2ccco2)N2CCOCC2)cc1 (configuration not stated)	6%	0%	-3%	7.4µM*	-31%	11%
COCCCNC(=O)Cn1nc(-c2cccc(OC)c2)ccc1=O	-1%	-14%	1%	10µM*	0%	8%

Screening results: PubChem, National Center for Advancing Translational Sciences (NCATS)
